Measurements reported in the antibiotic and cytotoxicity screens of Wong et al. (2023).
Out of some 39,000 compounds screened, about 3,300 (8.5%) were called active. For the sample, actives were picked, then their nearest neighbours and some compounds at random.

test system: HepG2; assay: cytotoxicity call (relative viability < 0.9); conditions: 10 µM

Row | Compound | cytotoxicity call
1 | C[C@@H]1CN([C@@H](C)CO)S(=O)(=O)c2ccc(C#CC3CC3)cc2O[C@H]1CN(C)C(=O)Cc1ccncc1 | inactive
2 | COc1cccc(NC(=O)N(C)C[C@H]2Oc3cc(C#Cc4ccncc4)ccc3S(=O)(=O)N([C@H](C)CO)C[C@@H]2C)c1 | active
3 | O=C(C[C@H]1C[C@H]2c3cc(NC(=O)Nc4ccccc4F)ccc3O[C@H]2[C@H](CO)O1)NCc1ccc(Oc2ccccc2)cc1 | inactive
4 | CCc1ccc(Nc2c3c(nc4ccccc24)CCC3)cc1 | active
5 | C[C@H](CO)N1C[C@H](C)[C@@H](CN(C)S(C)(=O)=O)Oc2ccc(NS(=O)(=O)c3ccc(Cl)cc3)cc2CC1=O | inactive
6 | C[C@H](CO)N1C[C@H](C)[C@@H](CN(C)C(=O)Nc2ccc(C(F)(F)F)cc2)Oc2c(NC(=O)NC3CCCCC3)cccc2C1=O | inactive
7 | O=C(C[C@@H]1CC[C@H]2[C@@H](COC[C@@H](O)CN2S(=O)(=O)c2ccccc2F)O1)NCc1ccccc1Cl | inactive
8 | COCc1cc(C)nc(N)c1C#N | inactive
9 | CS(=O)(=O)Nc1ccc2c(c1)[C@H]1C[C@@H](CC(=O)NCc3ccc(-c4ccccc4)cc3)O[C@@H](CO)[C@H]1O2 | inactive
10 | O=C(C[C@@H]1CC[C@H]2[C@@H](COC[C@@H](O)CN2S(=O)(=O)c2ccccc2F)O1)N1CCC(Cc2ccccc2)CC1 | inactive
11 | C[C@H]1CN([C@@H](C)CO)C(=O)c2cc(NC(=O)Cc3cn(C)c4ccccc34)ccc2O[C@@H]1CN(C)Cc1ccc(-c2ccccc2)cc1 | active
12 | Cc1noc(C)c1S(=O)(=O)Nc1ccc2c(c1)C(=O)N([C@H](C)CO)C[C@@H](C)[C@@H](CN(C)Cc1ccccc1)OCCCC[C@@H](C)O2 | inactive
13 | Cc1ccc(S(=O)(=O)N(C)C[C@@H]2Oc3ccc(NC(=O)Cn4cnnn4)cc3C(=O)N([C@H](C)CO)C[C@@H]2C)cc1 | inactive
14 | Cc1ccc(S(=O)(=O)N(C)C[C@@H]2OCCCC[C@@H](C)Oc3ccc(NC(=O)C4CCCCC4)cc3C(=O)N([C@H](C)CO)C[C@H]2C)cc1 | inactive
15 | COc1ccc(S(=O)(=O)Nc2ccc3c(c2)CC(=O)N([C@H](C)CO)C[C@@H](C)[C@@H](CN(C)Cc2ccc(-c4ccccc4)cc2)O3)cc1 | active
16 | C[C@@H]1CN([C@@H](C)CO)C(=O)c2cccc(NC(=O)Nc3ccc(F)cc3)c2O[C@H]1CN(C)Cc1ccc(C(F)(F)F)cc1 | inactive
17 | CC(C)NC(=O)Nc1cccc2c1O[C@@H](CN(C)Cc1ccc(Oc3ccccc3)cc1)[C@H](C)CN([C@H](C)CO)C2=O | inactive
18 | C[C@@H]1CN([C@@H](C)CO)C(=O)c2cc(NS(=O)(=O)c3ccc(F)cc3)ccc2O[C@@H](C)CCCCO[C@H]1CN(C)C(=O)C1CCCCC1 | inactive
19 | C[C@H]1CCCCO[C@@H](CN(C)C(=O)C2CCCCC2)[C@@H](C)CN([C@@H](C)CO)C(=O)c2cc(NC(=O)Nc3ccccc3)ccc2O1 | inactive
20 | CCC1C(=O)OCC1Cc1cncn1C.O=[N+]([O-])O (stereo unspecified) | inactive
21 | CCO[C@@H]1OC(C(=O)N2CCN(Cc3ccc4c(c3)OCO4)CC2)=C[C@H](C)[C@H]1CCCOC(=O)NCCCCCC(=O)NO | inactive
22 | COc1ccc2c3c([nH]c2c1)[C@H](CO)N(C[C@]13CCN(CC1)CC1CCCCC1)C(=O)Nc1cccc(c1)F | active
23 | C[C@@H]1CN([C@@H](C)CO)S(=O)(=O)c2ccc(C#Cc3ccncc3)cc2O[C@H]1CN(C)S(=O)(=O)c1ccccc1 | active

Row | Compound | cytotoxicity call
24 | C[C@@H]1CCCCO[C@@H](CN(C)Cc2ccc(C(F)(F)F)cc2)[C@H](C)CN([C@H](C)CO)C(=O)c2cc(N(C)C)ccc2O1 | inactive
25 | C[C@@H]1CN([C@@H](C)CO)C(=O)c2cc(NC(=O)Nc3cccc4ccccc34)ccc2O[C@H]1CN(C)C(=O)Nc1ccc(F)cc1 | inactive
26 | C=CC[C@@H](CC(=O)N(CCO)Cc1ccccc1)C(=O)N[C@H](COC(=O)[C@@H](CC=C)CC(=O)OC(C)(C)C)Cc1c[nH]c2ccccc12 | inactive
27 | Cc1noc(C)c1S(=O)(=O)Nc1cccc2c1O[C@@H](CN(C)S(C)(=O)=O)[C@@H](C)CN([C@@H](C)CO)C2=O | active
28 | C[C@H](CO)N1C[C@H](C)[C@H](CN(C)Cc2ccc(C(F)(F)F)cc2)Oc2ccc(NC(=O)Nc3ccc(F)cc3)cc2CC1=O | active
29 | CO[C@H](CN(C)S(=O)(=O)c1cn(C)cn1)[C@@H](C)CN(C(=O)Nc1ccc(C(F)(F)F)cc1)[C@H](C)CO | inactive
30 | NNC(=O)[C@H]1CCCNC1=O | active
31 | COc1ccncc1-c1ccccc1CN(C(=O)c1ccc(-c2ccc(C#N)cc2)o1)c1ccc(N2CCNCC2)cc1 | active
32 | CC(C)NC(=O)N(C)C[C@@H]1Oc2ccc(NC(=O)CCC(F)(F)F)cc2C(=O)N([C@H](C)CO)C[C@@H]1C | inactive
33 | C[C@H]1CN([C@@H](C)CO)C(=O)Cc2cc(NS(C)(=O)=O)ccc2O[C@@H]1CN(C)Cc1ccc(C(F)(F)F)cc1 | inactive
34 | C[C@H](CO)N1C[C@H](C)[C@@H](CN(C)CC2CCCCC2)OCCCC[C@H](C)Oc2ccc(NC(=O)Nc3cccc4ccccc34)cc2C1=O | active
35 | COCC(=O)Nc1ccc2c(c1)OC[C@H](C)N(Cc1ccccc1OC)C[C@H](C)[C@@H](OC)CN(C)C2=O | inactive
36 | C#CC1(O)CCC2C3CCC4=CC(=O)CCC4C3CCC21C (stereo unspecified) | inactive
37 | CC(C)N1C[C@H](C)[C@@H](CN(C)Cc2ccc(Cl)c(Cl)c2)Oc2c(cccc2-c2nnc(-c3ccncc3)o2)C1=O | inactive
38 | O=C1C[C@@H](c2ccc(O[C@@H]3O[C@H](CO)[C@@H](O)[C@H](O)[C@H]3O)cc2)Oc2cc(O)ccc21 | inactive
39 | C[C@@H]1CCCCO[C@@H](CN(C)S(=O)(=O)c2ccc(Cl)cc2)[C@@H](C)CN([C@@H](C)CO)C(=O)c2cc(NS(=O)(=O)c3ccc(F)cc3)ccc2O1 | active
40 | Cc1noc(C)c1NC(=O)N(C)C[C@H]1Oc2c(NC(=O)Nc3ccc(C(F)(F)F)cc3)cccc2C(=O)N([C@@H](C)CO)C[C@H]1C | active
41 | Nc1ccc2c(c1)nc(CO)n2CCO | inactive
42 | C[C@H](CO)N1C[C@H](C)[C@H](CN(C)Cc2ccc(C(F)(F)F)cc2)Oc2ccc(NC(=O)CCC(F)(F)F)cc2CC1=O | inactive
43 | COc1ccccc1S(=O)(=O)N[C@@H]1CC[C@@H](CCNC(=O)C2CC2)O[C@H]1CO | inactive
44 | C[C@H]1CCCCO[C@H](CN(C)C(=O)Nc2ccccc2)[C@@H](C)CN([C@@H](C)CO)C(=O)c2cc(NC(=O)Nc3ccc(F)cc3)ccc2O1 | active
45 | C[C@@H]1CN([C@@H](C)CO)C(=O)c2cc(NC(=O)Nc3ccccc3)ccc2O[C@H]1CN(C)Cc1ccc(-c2ccccc2)cc1 | active
46 | COc1ccc(NC(=O)N(C)C[C@@H]2OCCCC[C@@H](C)Oc3ccc(NC(=O)Nc4cccc5ccccc45)cc3C(=O)N([C@@H](C)CO)C[C@@H]2C)cc1 | inactive
